Compound activity deposited in PubChem BioAssay by National Center for Advancing Translational Sciences (NCATS).
TDP1 cell CPT = growth inhibition of DT40 Tdp1-/-;hTDP1 cells with camptothecin (screen for TDP1 inhibitors) | 420,000 compounds, 12% hits | chicken DT40 Tdp1-/-;hTDP1 cells + 20 nM CPT, ATP luminescence, 48 h | Potency, µM (top dose mostly 46.2 µM), for inactives: at the highest dose activity change, negative = growth inhibition, actives largely listed as inhibitors; further: potency means the concentration at half of the fitted maximal effect; nearly all actives have a fitted effect of over 55% in size
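Chicken DT40 Tdp1-/- cells stably complemented with human TDP1 were seeded at 400 cells/well in medium containing 20 nM camptothecin, exposed to pin-transferred compounds, and grown at 37 °C for at least 48 hr. Viability was read as ATP luminescence.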
TDP1 cell noCPT = qHTS for Inhibitors of human tyrosyl-DNA phosphodiesterase 1 (TDP1): qHTS in cells in absence of CPT; DT40 Tdp1-/- hTDP1 cells, no CPT, ATP luminescence, 48 h; Potency, µM (highest dose often 46.2 µM), without a hit: at the highest dose activity change, negative = growth inhibition, most hits filed as inhibitors; 420,000 compounds, 15% hits; further: potency means the concentration at half of the fitted maximal effect; nearly all actives have a fitted effect of over 55% in size
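Cells were dispensed at 400 per well, compounds added by pin tool, plates incubated ≥48 hr at 37 °C, then CellTiter-Glo added for 30 min at room temperature before luminescence reading. Line: DT40 Tdp1-/- complemented with hTDP1; camptothecin omitted.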
IL-1B inflam inh = inhibitors of inflammasome signaling (IL-1 beta secretion) | THP-1 LPS/ATP IL-1B secretion, AlphaLISA, 16 h; active compounds read low | 360,000 compounds, 4.7% hits | AID 743279 | activity change, % at 57.5 µM; in the data active means activity change below about -50%; inconclusive means mostly about -30% to -49%
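Secreted IL-1B measured by AlphaLISA bead assay after 16 h compound exposure of THP-1 cells; compounds (final up to 57.5 uM) added 1 h before LPS (250 ng/mL) and ATP (1.25 mM) stimulation; lower signal means less secretion.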
HT1080 IDH1KD tx = HT-1080 IDH1 knockdown cell toxicity (counter line); 360,000 compounds, 2% hits; Potency, µM (doses to about 46.1 µM), for inactives: at the top dose activity, negative = toxicity, most hits filed as cytotoxic; AID 686971; HT-1080 IDH1 knockdown viability, ATP luminescence, 48 h;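 further: potency means the concentration at half of the fitted maximal effect; 0% = DMSO wells and -100% = cell-free medium wells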
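CellTiter-Glo luminescence after 48 h compound exposure at 37 degrees C of IDH1-knockdown HT-1080 cells in 5% FBS RPMI. %Activity scaled between DMSO wells and cell-free media wells, with curves fitted and assigned curve classes.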
HT1080-NT tox = kills 2HG-producing HT-1080-NT fibrosarcoma cells. AID 686970. Potency, µM (titrated, usually from 46.1 µM), for the others: at the highest dose activity, negative = less viability, actives largely listed as cytotoxic. HT-1080-NT fibrosarcoma viability, CellTiter-Glo ATP luminescence, 48 h. 360,000 compounds, 1.6% hits;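 further: NT is the 2HG producing partner of a matched IDH1 knockdown line; potency means the concentration at half of the fitted maximal effect; 0% = DMSO-treated cells and -100% = media-only wells without cells; nearly all actives have a fitted effect of over 55% in size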
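750 cells/well, RPMI + 5% FBS; 2 h settle, compound pin-transfer, 48 h at 37 degrees C. CellTiter-Glo 10 min RT, luminescence. Normalized to DMSO and media-only wells.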
Active calls of the source: *; [ ] = remark or other dose. Sampled rows, rich in hits. Any-hit rate of the full collection: about 19%. Unless noted, the call rests on the fitted dose curve; in most records, active means well fitted curve in the direction sought with a large enough effect; inconclusive means small, poorly fitted or top-dose-only effect, or another doubt; inactive means no such curve, though single readings can be large; an effect the other way counts as inactive or inconclusive. Unless noted, on the % scale 0 is the no-effect control and ±100 the full control effect.

How did O=C(CCCSCCCC(=O)NN=Cc1ccccc1)NN=Cc1ccccc1 do in these assays?
TDP1 cell CPT: inconclusive; TDP1 cell noCPT: 23µM*; IL-1B inflam inh: -3; HT1080 IDH1KD tx: -2%; HT1080-NT tox: -8%

What do the screens show for `Cc1ccc2nc(N(CCCN(C)C)C(=O)c3ccco3)sc2c1`?
TDP1 cell CPT: inconclusive; TDP1 cell noCPT: inconclusive; IL-1B inflam inh: -11; HT1080 IDH1KD tx: -16%; HT1080-NT tox: -6%

Results for Cn1c(=O)c2c(nc(N3CCN(Cc4ccccc4)CC3)n2CCCc2ccccc2)n(C)c1=O ?
TDP1 cell CPT: 12µM*; TDP1 cell noCPT: 18µM*; IL-1B inflam inh: 0; HT1080 IDH1KD tx: -13%; HT1080-NT tox: inconclusive

Results for Cc1[nH]nc2c1C(c1ccc(-c3ccc(Cl)cc3)o1)C(C#N)=C(N)O2 (stereo not given) ?
TDP1 cell CPT: 13µM*; TDP1 cell noCPT: inconclusive; IL-1B inflam inh: -101*; HT1080 IDH1KD tx: inconclusive; HT1080-NT tox: inconclusive

How did COc1ccccc1-c1cc2c(c(OC)c1)OCCN(C(=O)Cn1nc(-c3ccccc3)c3ccccc3c1=O)C2 do in these assays?
TDP1 cell CPT: 23%[9.04 µM]; TDP1 cell noCPT: -23%

Results for CCOc1ccc2[nH]c(C(=O)N/N=C/c3ccc(OC)cc3)cc2c1 ?
TDP1 cell CPT: 0.58µM*; TDP1 cell noCPT: 0.58µM*; IL-1B inflam inh: 63; HT1080 IDH1KD tx: 1.3µM*; HT1080-NT tox: 0.92µM*

Results for Cc1cc(C(=O)Cn2nc(C(=O)O)c3ccccc3c2=O)c(C)n1CC(F)(F)F ?
TDP1 cell CPT: -10%; TDP1 cell noCPT: -4%; IL-1B inflam inh: -2; HT1080 IDH1KD tx: -20%; HT1080-NT tox: -12%

What do the screens show for `CCc1ccc(CN(Cc2cn[nH]c2-c2ccc(OC)cc2)C(=O)Nc2ccc(C)c(F)c2)cc1`?
TDP1 cell CPT: 21µM*; TDP1 cell noCPT: 18µM*

What do the screens show for `O=C(CNC(=O)CNC(=O)c1ccc(Cl)cc1Cl)NCc1cccc(Cl)c1`?
TDP1 cell CPT: -1%; TDP1 cell noCPT: -14%; IL-1B inflam inh: -1; HT1080 IDH1KD tx: -14%; HT1080-NT tox: -12%

Results for CC(C)(C)c1ccc(CN(Cc2ccco2)Cc2nnnn2C2CCCC2)cc1 ?
TDP1 cell CPT: 21µM*; TDP1 cell noCPT: 15µM*; IL-1B inflam inh: -8; HT1080 IDH1KD tx: inconclusive; HT1080-NT tox: -2%

How did CCCN1C(=O)SC(CC(=O)Nc2ccc(C)cc2)C1=O (stereo not given) do in these assays?
TDP1 cell CPT: 18µM*; TDP1 cell noCPT: inconclusive; IL-1B inflam inh: -1; HT1080 IDH1KD tx: 17%; HT1080-NT tox: 12%

How did CCOc1cc(-c2nc3ccccn3c2NCC2CCCO2)ccc1O (stereo not given) do in these assays?
TDP1 cell CPT: -35%; TDP1 cell noCPT: -17%; IL-1B inflam inh: -7; HT1080 IDH1KD tx: -1%; HT1080-NT tox: -1%

How did O=C(c1ccccc1)c1cnc2ccc(Cl)cc2c1N1CCOCC1 do in these assays?
TDP1 cell CPT: 0%; TDP1 cell noCPT: -7%; IL-1B inflam inh: 11; HT1080 IDH1KD tx: 4%; HT1080-NT tox: -1%

How did COc1ccc(N=Cc2c(O)c3ccccc3n2C(C)=O)cc1 do in these assays?
TDP1 cell CPT: inconclusive; TDP1 cell noCPT: 21µM*; IL-1B inflam inh: 0; HT1080 IDH1KD tx: -15%; HT1080-NT tox: 7%

Results for Cc1nn(C)c2c1c(C(F)(F)F)cc(=O)n2C(C)C(=O)NCCc1ccccc1 (stereo not given) ?
TDP1 cell CPT: 0.18µM*; TDP1 cell noCPT: -83%

Results for CCOc1ccc(N(CC(=O)N2CC=C(c3ccccc3)CC2)S(=O)(=O)c2c(C)noc2C)cc1 ?
TDP1 cell CPT: inconclusive; TDP1 cell noCPT: inconclusive; IL-1B inflam inh: -7; HT1080 IDH1KD tx: 3%; HT1080-NT tox: 0%

How did CC(C)CC1CC(C)(c2csc(NNC(=O)c3ccccc3)n2)OC1=O (stereo not given) do in these assays?
TDP1 cell CPT: inconclusive; TDP1 cell noCPT: inconclusive; IL-1B inflam inh: 3; HT1080 IDH1KD tx: -2%; HT1080-NT tox: -1%

Results for COc1ccccc1NC(=O)O/N=C(\N)c1ccccc1 ?
TDP1 cell CPT: inconclusive; TDP1 cell noCPT: inconclusive; IL-1B inflam inh: 13; HT1080 IDH1KD tx: inconclusive; HT1080-NT tox: 4%

How did COc1ccc(-c2cn3nc(N4CCCC(C(=O)NCc5ccccc5OC)C4)sc3n2)cc1 (stereo not given) do in these assays?
TDP1 cell CPT: 18µM*; TDP1 cell noCPT: inconclusive

What do the screens show for `Cc1ccc(S(=O)(=O)c2cn(C)c3cc(N4CCN(c5ccccc5)CC4)c(F)cc3c2=O)cc1`?
TDP1 cell CPT: inconclusive; TDP1 cell noCPT: 7.3µM*

How did CC(C)(C)OC(=O)N1CCC(CC2CC(c3cccc(Br)c3)=NO2)(C(=O)O)CC1 (stereo not given) do in these assays?
TDP1 cell CPT: -11%; TDP1 cell noCPT: -2%; IL-1B inflam inh: 26; HT1080 IDH1KD tx: -5%; HT1080-NT tox: -1%

How did O=C(COC(=O)/C=C/c1ccc(S(=O)(=O)N2CCOCC2)cc1)NCc1ccc(F)cc1 do in these assays?
TDP1 cell CPT: 3.7µM*; TDP1 cell noCPT: 12µM*; IL-1B inflam inh: 0; HT1080 IDH1KD tx: -12%; HT1080-NT tox: -13%

What do the screens show for `COc1ccc(NC(=O)CN(C)C(=O)CN2C(=O)C3CCCCC3C2=O)cc1` (stereo not given)?
TDP1 cell CPT: 2%; TDP1 cell noCPT: 5%; IL-1B inflam inh: 8; HT1080 IDH1KD tx: -25%; HT1080-NT tox: -16%

How did O=C(NCCc1ccccc1)c1ccc(=O)oc1 do in these assays?
TDP1 cell CPT: -15%; TDP1 cell noCPT: -14%; IL-1B inflam inh: -8; HT1080 IDH1KD tx: 9%; HT1080-NT tox: 20%

How did CC(C)(C)OC(=O)[C@H](Cc1ccccc1)NC(=O)c1nc[nH]c1C(=O)NCc1ccccc1 do in these assays?
TDP1 cell CPT: inconclusive; TDP1 cell noCPT: -30%; IL-1B inflam inh: -29; HT1080 IDH1KD tx: 4%; HT1080-NT tox: 3%
